# Compound activity as filed in PubChem BioAssay.
# Sampled rows, rich in hits. Any-hit rate of the full collection: about 1.3%.
# MEP2 TOR yeast: modulators of TOR pathway MEP2-GFP in S. cerevisiae. 330,000 tested, 0.51% active. S. cerevisiae MEP2-GFP strain, flow cytometry GFP, 3 h; 100% = DMSO control level. GFP response vs DMSO, % at 10 µM;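 active means GFP response versus DMSO above a set limit, roughly screen mean plus 3 SD, cut at about 180% in these data; inconclusive means fewer than 70 cells counted for a yeast strain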;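 further: median GFP fluorescence of the barcode-gated MEP2-GFP cells per well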
# AGP1-GFP MLPCN: modulators of TOR pathway AGP1-GFP in S. cerevisiae. S. cerevisiae AGP1-GFP multiplex flow cytometry, 3 h; GFP as percent of DMSO wells. GFP response vs DMSO, % at 10 µM. 320,000 tested, 0.02% active. AID 2066;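 active means GFP response relative to DMSO above a set limit, near screen average plus 3 SD, cut at about 150% in these data; inconclusive means fewer than 70 cells counted for the yeast strain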;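 further: median GFP channel fluorescence of the gated AGP1 strain per well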
# RPL19A-GFP yeast: modulators of TOR pathway RPL19A-GFP in S. cerevisiae. percent response vs DMSO, % at 10 µM. 330,000 tested, 0.3% active. S. cerevisiae RPL19A-GFP strain, flow cytometry, 3 h; stronger effect = lower value;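 active means percent response vs DMSO below 50%; inconclusive means fewer than 70 events counted for the yeast strain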;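 further: median channel GFP fluorescence of the barcoded RPL19A-GFP strain; ratio of sample median GFP to plate DMSO average so 100% = DMSO; lower means less RPL19A-GFP as with rapamycin TOR inhibition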
# CIT2-GFP yeast: yeast TOR pathway CIT2-GFP modulation | S. cerevisiae CIT2-GFP strain, flow cytometry, 3 h; 100 means same as DMSO wells | GFP response vs DMSO, % at 10 µM | 320,000 tested, 0.065% active;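 active means GFP response relative to DMSO above a set limit, near the screen mean plus 3 SD, cut at about 150% in these data; inconclusive means Fewer than 70 cells measured for a yeast strain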;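 further: ratio of well median GFP fluorescence to mean of DMSO wells on the plate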
# LAP4 TOR yeast: alters LAP4-GFP fluorescence in TOR pathway yeast screen; S. cerevisiae LAP4-GFP multiplex, flow cytometry GFP, 3 h; median GFP as percent of DMSO wells; GFP response vs DMSO, % at 10 µM; 320,000 tested, 0.34% active; AID 2023;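 active means GFP response vs DMSO above a set limit, about the screen mean plus 3 SD, cut at about 150% in these data; inconclusive means under 70 cell events counted for the yeast strain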
# Efflux pump inh: blocks antifungal efflux pumps in multiplex yeast assay. S. cerevisiae Candida pump triplex, Nile Red efflux. inhibition, % at 10 µM. 330,000 tested, 0.44% active;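 active means plate passing quality check with inhibition over a set limit, or well fluorescence over plate mean plus 4 SD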;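 further: Nile Red retained in pooled yeast measured as flow cytometry median fluorescence; 0% = buffer negative control and 100% = Enniatin B positive control; higher means more Nile Red kept so more efflux inhibition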
# * marks the source's active call; other numbers are inactive results; ? = inconclusive; · = not tested or not shown; [ ] = remark or other dose.
SMILES,MEP2 TOR yeast,AGP1-GFP MLPCN,RPL19A-GFP yeast,CIT2-GFP yeast,LAP4 TOR yeast,Efflux pump inh
COC(=O)C1=C(C)Nc2sc(C(N)=O)c(N)c2C1c1ccncc1 (stereo not given),119,98,119,103,107,0
Cc1cccn2c(=O)c3cc(C(=O)NC4CCCCC4)c(=N)n(CCN4CCOCC4)c3nc12,98,77,92,97,91,0
COc1ccc(C)cc1NC(=O)CN1C(=O)COc2ccc(C)cc21,105,97,101,101,92,0
Cc1cc(C)n(CC(=O)NCc2ccccc2)c(=O)c1C#N,?,?,?,?,?,0
O=C(CCc1nnc2n(Cc3ccccc3)c(=O)c3ccccc3n12)NCCN1CCOCC1,100,103,100,105,99,0
NC(=O)N1N=C2/C(=C/c3ccccc3)CCCC2C1c1ccccc1 (stereo not given),100,107,102,100,94,0
CSc1cccc(NC(N)=S)c1,107,102,98,97,109,0
Cc1ccc(S(=O)(=O)NCC(=O)Nc2ccc(C(F)(F)F)cc2)cc1,173,·,41*[may fluoresce violet],?,99,0
CCOc1ccc(N(CC(=O)OC)S(=O)(=O)c2ccc(OC)c(OC)c2)cc1,205*[may fluoresce violet],·,56,?,80,0
CCOc1ccc(OCC)c(NC(=O)c2[nH]c(C)c(C(C)=O)c2C)c1,368*[may fluoresce violet],?,41*[may fluoresce violet],?,101,0
O=C(CNC(=S)N(Cc1ccccc1F)C1CCCCC1)NCCCN1CCOCC1,317*[may fluoresce violet],?,56,?,86,0
Cc1ccc2nc(N3C(=O)C(O)=C(C(=O)c4cc5ccccc5o4)C3c3cccs3)sc2c1 (stereo not given),192*,25,75,93,104,0
O=C(NCCCSc1ccccc1)c1cc(Cl)ccc1O,114,82,110,108,162*,0
CN1CCN(CC(=O)N2CCn3c4c(c5cc(C6CCCCC6)ccc53)CCCC42)CC1 (stereo not given),104,99,91,89,169*,0
Cc1ccc(C)c(OCc2cc(C(=O)NC(C)c3cnn(C)c3)no2)c1 (stereo not given),124,?,25*[may fluoresce violet],?,82,0
CC1CCN(C(=O)CSc2ccc(-c3ccccc3)nn2)CC1,92,83,95,96,92,0
CC(=O)Oc1cc2c(cc1Cl)C1(CC(c3ccccc3Cl)O2)CC(C)(C)NC(=S)N1 (stereo not given),108,·,101,92,110,114*
COc1cc(OC)cc(C(=O)NCC(=O)OCC(=O)C(C)(C)C)c1,484*[may fluoresce violet],17,73,?,78,0
CCOC(=O)c1ccc(N2CN(C3CCCCC3)CNC2=S)cc1,237*[may fluoresce violet],?,31*[may fluoresce violet],?,98,0
COc1ccc(NC(=S)N2CCC(C(=O)c3ccc(C)cc3)CC2)c(OC)c1,99,98,94,94,120,0
CC(C)C(=O)N1CCC2(CC1)Oc1ccc(Cl)cc1C(=O)C21CC(c2ccccc2)=NO1 (stereo not given),98,99,97,91,96,0
COc1ccccc1NC(=O)Cn1nnc(-c2ccccc2NC(=O)c2ccco2)n1,195*,103,96,100,86,0
O=C(OCC(=O)c1ccc(Cl)s1)c1ccc2ccccc2n1,103,97,100,97,110,0
Cc1cc(S(=O)(=O)N2CCCC2)ccc1OCC(=O)Nc1ccccc1,102,103,99,103,105,2
O=[N+]([O-])c1ccc(O)c(/C=N/n2cnc3ccccc32)c1,184*[may fluoresce violet],?,51,?,95,0
SMILES,MEP2 TOR yeast,AGP1-GFP MLPCN,RPL19A-GFP yeast,CIT2-GFP yeast,LAP4 TOR yeast,Efflux pump inh
Cc1ccccc1OCCNc1cc(N2CCCCC2)ccc1[N+](=O)[O-],99,101,100,94,106,0
Cc1ccc(Nc2nc(-c3sc(N)nc3C)cs2)cc1,98,98,101,97,94,0
Cc1nnc(SCC(=O)N(C)C2CCS(=O)(=O)C2)n1Cc1ccccc1 (stereo not given),269*[may fluoresce violet],?,27*[may fluoresce violet],?,82,0
CCOc1ccc(NC(=O)Cn2nnc(C(=O)NCc3cccs3)c2N)cc1,108,102,103,107,101,0
O=C(NNS(=O)(=O)c1ccccc1)C1CCCCC1,241*[may fluoresce violet],?,46*[may fluoresce violet],?,80,0
COc1ccc(C(=O)c2nccc3ccccc23)cc1,185*,77,99,105,105,0
Nn1c(CSc2ccccn2)nc2ccccc2c1=O,261*[may fluoresce violet],?,63,?,57,0
COc1ccc(Cl)cc1NC(=O)C/C(C)=N/NC(=O)C(=O)NCc1ccccc1,100,103,101,107,100,0
CCc1cc(=O)oc2c(CN3CCN(C)CC3)c(O)c(Cl)cc12,302*[may fluoresce violet],?,44*[may fluoresce violet],?,84,0
CN(c1ccc(OC(=O)c2ccc(-n3cncn3)c([N+](=O)[O-])c2)cc1)S(=O)(=O)c1ccccc1,102,99,103,95,101,0
CN(Cc1cccc(C(F)(F)F)c1)Cc1nc(-c2cnccn2)no1,95,97,95,92,96,0
CC(=O)Nc1ccc(NC(=O)CCCn2cnc3ccccc3c2=O)cc1,242*[may fluoresce violet],16,96,?,84,0
COc1ccc(CNC(=O)CCC(=O)Nc2nnc(C(F)(F)F)s2)cc1,103,119,95,161*[may fluoresce green],104,0
Cc1cccc(NC(=O)C2CCCN(S(=O)(=O)c3ccc4c(c3)oc(=O)n4C)C2)c1 (stereo not given),202*[may fluoresce violet],?,45*[may fluoresce violet],?,93,0
CCC1=Nc2cc(C(=O)NCc3cccnc3)ccc2Sc2ccc(C)cc21,226*[may fluoresce violet],20,48*[may fluoresce violet],?,100,0
Clc1cccc(Nc2ncnc3c2cnn3-c2ccccc2)c1,93,104,101,82,127,0
COc1ccc(CCC(=O)NCCOc2ccccc2Cl)cc1,185*[may fluoresce violet],?,28*[may fluoresce violet],?,70,0
CCc1cc(=O)oc2cc(C)cc(OCC(=O)NC3CC3)c12,114,111,105,115,102,0
